Screening data from PubChem BioAssay.
Compounds with a hit are over-represented: about 2.9% of the library has one in this group of screens.
Granule exo inh: blocks lytic granule exocytosis; TALL-104 LAMP-1 surface exposure, flow cytometry; cells stimulated with thapsigargin and PMA; inhibition, % at 10 µM; 360,000 tested, 0.66% active;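 active means inhibition above about 55%, limit read from the data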
PP1 counter: blocks human PP1-alpha phosphatase, a PP5 counter-screen; inhibition, % at 6.7 µM; 320,000 tested, 0.9% active; purified PP1alpha, OMFP fluorescence;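 active means inhibition above the mean inhibition of all tested compounds plus 3 SD, computed separately for each screening campaign, cut at about 15% in these data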
Target sequence (P62136 whole entry, looked up): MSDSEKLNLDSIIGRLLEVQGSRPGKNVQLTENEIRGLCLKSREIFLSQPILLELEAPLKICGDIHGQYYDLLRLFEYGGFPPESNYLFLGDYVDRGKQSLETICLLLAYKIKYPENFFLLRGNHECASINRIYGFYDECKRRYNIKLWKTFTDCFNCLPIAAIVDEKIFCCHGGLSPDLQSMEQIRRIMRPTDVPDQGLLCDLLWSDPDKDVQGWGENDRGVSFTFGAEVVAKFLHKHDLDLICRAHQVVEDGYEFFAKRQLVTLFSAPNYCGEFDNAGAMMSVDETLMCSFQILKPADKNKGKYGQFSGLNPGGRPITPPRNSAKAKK
NadD inh: inhibitors of Staphylococcus aureus NadD | purified NadD enzyme, colorimetric absorbance read-out | inhibition, % at 20 µM | 360,000 tested, 0.78% active | AID 602399; in the data active means inhibition above about 26%
Beta2AR agonist: activates human beta-2 adrenergic receptor causing internalization; response, % (concentration not given with the values); Am2.2-beta2AR cells, FAP receptor internalization, flow cytometry; AID 504454; P07550; 340,000 tested, 0.43% active;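 active means response above a set limit, near 3 SD of response in nonfluorescent compounds, cut at about 42% in these data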
GRK2 inh: human GRK2 inhibition via aptamer displacement. 330,000 tested, 0.59% active. inhibition of aptamer binding, % at 10 µM. bead flow cytometry, FAM-aptamer displacement from GRK2;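 active means inhibition of aptamer binding above 40%, roughly 3 SD of noise, on plates passing a quality check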;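 further: median bead fluorescence of bound FAM aptamer so fluorescent compounds give negative values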
PP1 confirm: confirmation of human PP1 phosphatase inhibitors; inhibition, % at 6.7 µM; shares compounds with PP1 counter; purified PP1alpha, OMFP substrate fluorescence; 1,900 tested, 52% active;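 active means mean PP1 inhibition above a set limit taken from the earlier primary screen, cut at about 15% in these data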
PP5 counter: PP5 phosphatase inhibition, counter-screen for PP1 inhibitors; inhibition, % at 6.7 µM; 1,900 tested, 4% active; AID 2360; purified PP5c, OMFP fluorescence; shares compounds with PP1 counter;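 active means mean PP5 inhibition over triplicate wells above about 9.5% taken from the earlier PP1 screen, limit read from the data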
An asterisk follows results filed as active; · = not tested or not shown.

SMILES	Granule exo inh	PP1 counter	NadD inh	Beta2AR agonist	GRK2 inh	PP1 confirm	PP5 counter
CCOc1ccc(C(CC(=O)O)NC(=O)Cc2ccc(Cl)cc2)cc1 (configuration not stated)	6	1	-1	19	0	·	·
Cc1ccc(S(=O)(=O)N(CC(=O)N/N=C/c2ccccc2C(=O)O)c2cc(Cl)cc(Cl)c2)cc1	2	19*	23	2	0	19*	1
COc1cccc(CSc2nc3ccncc3[nH]2)c1	7	-2	-7	-4	0	·	·
CCOC(=O)c1ccc(N2CCOCC2)c(NC(=O)c2ccc3c(c2)OCO3)c1	0	-1	-5	11	2	·	·
O=C(Nc1nnc(-c2ccc3c(c2)CCCC3)o1)C1COc2ccccc2O1 (configuration not stated)	-1	38*	22	5	0	37*	1
O=C(/C=C/c1ccccc1)OCC(=O)N1CCCC1	-4	-2	2	-1	1	·	·
CN(C)c1ccc(/C=N/N=C(N)N)cc1[N+](=O)[O-]	-1	0	-5	-9	0	·	·
C#CCOCCOCCOCCNc1nc(N2CCN(C(=O)CCCCCCCCCCNC(=O)[C@H](CCCCN)n3cc(CCO)nn3)CC2)nc(N2CCN(C(=O)CCCCCCCCCCNC(=O)[C@H](CCCN=C(N)N)n3cc(C[C@@H](C)CC)nn3)CC2)n1	-5	45*	44*	19	0	44*	2
CC(C)c1ccccc1-n1c(SCc2cc(=O)oc3ccc4ccccc4c23)nnc1-c1cccnc1	-2	13	25	-9	3	·	·
Nc1nc(-c2ccccn2)nc(N)c1Cc1ccc(Cl)cc1Cl	3	34*	10	-9	0	47*	5
C#CCOCCOCCOCCNc1nc(N2CCN(C(=O)CCCCCCCCCCNC(=O)Cn3cc(CCCCCN)nn3)CC2)nc(N2CCN(C(=O)CCCCCCCCCCNC(=O)[C@H]([C@@H](C)CC)n3cc(CCCCCN)nn3)CC2)n1	0	46*	26	30	0	35*	-1
C=CCN(Cc1cccs1)C(=O)COc1ccc2c(c1)OCO2	-5	·	1	12	2	·	·
CN(Cc1ccccn1)C(=O)c1cc(COc2ccc(F)cc2Cl)on1	18	·	-6	·	·	·	·
Cc1cc(C)n2c(SCC(O)=C(C#N)c3nc4ccccc4[nH]3)nnc2n1	5	·	25	3	·	·	·
COc1ccc(C(=O)Nc2ccc(S(=O)(=O)N3CCOCC3)cc2)cc1[N+](=O)[O-]	-1	-2	5	16	0	·	·
O=C(N/N=C/c1cc([N+](=O)[O-])ccc1O)NC12CC3CC(CC(C3)C1)C2	3	20*	2	6	1	17*	0
CC(C)CC(=O)NC(=S)NCCc1ccccc1	1	-1	-6	-4	1	·	·
Cc1nc2ccccn2c(=O)c1NC(=O)c1ccc2c(c1)OCO2	2	·	-2	·	·	·	·
NS(=O)(=O)c1cccc(NC(=O)CSc2nc3nc(-c4cccs4)cc(C(F)(F)F)c3c(=O)[nH]2)c1	-1	27*	17	-11	0	21*	2
CCCC(=O)NC(c1ccc(C)cc1)c1ccc2cccnc2c1O (configuration not stated)	6	23*	1	2	1	18*	-3
C#CCOCCOCCOCCNc1nc(N2CCN(C(=O)CCCCCCCCCCNC(=O)[C@@H](CCC(=O)O)n3cc(CCCCCN)nn3)CC2)nc(N2CCN(C(=O)CCCCCCCCCCNC(=O)[C@@H](CCC(=O)O)n3cc(CCCCCN)nn3)CC2)n1	-1	5	9	-17	4	·	·
COc1ccccc1Oc1ccc(NC(=O)c2ccccc2C)cc1	-11	0	-2	4	0	·	·
CCn1c(CCc2ccccc2)nc2ccccc21	-3	·	-3	-11	0	·	·
Cc1c(C(=O)NC(=S)Nc2ccc(N3CCOCC3)cc2)cccc1[N+](=O)[O-]	8	-3	1	8	1	·	·
O=C(CN1CCCN(Cc2ccc(F)cc2Cl)C1=O)NC1CCCCCC1	-1	43*	-4	-2	1	-5	-5
SMILES	Granule exo inh	PP1 counter	NadD inh	Beta2AR agonist	GRK2 inh	PP1 confirm	PP5 counter
CC(=O)C1=CCC(c2ccc(Cl)cc2)N(S(=O)(=O)c2ccccc2C)C1 (configuration not stated)	22	·	-6	·	·	·	·
COc1cc([N+](=O)[O-])cc(/C=N/NC(=O)C(C)Nc2ccccc2C)c1O (configuration not stated)	-1	22*	5	5	7	15	-6
CC(C)C[C@H](NC(=O)c1nc[nH]c1C(=O)NC(c1ccccc1)c1ccccc1)C(=O)OCc1ccccc1	7	19*	1	-2	0	11	3
O=C1C=C(O)c2c(O)cc(O)c(O)c2C1=O	-6	57*	12	-7	4	37*	-7
Cc1nn(CC(=O)Nc2ccc(C(=O)N3CCCCC3)cc2)c(=O)c2ccccc12	-3	23*	0	5	0	-2	0
CCCC(=O)Oc1ccccc1C1SCc2cc(C)c(C)cc2CS1	-2	22*	-8	1	2	-2	-6
COc1ccc(CCC(C)NC(=O)Cc2ccc(OC)c(OC)c2)c(OC)c1 (configuration not stated)	11	0	-10	0	0	·	·
CCn1c(=N)n(CC(=O)c2ccc(Br)s2)c2ccccc21	-1	-1	-7	-4	5	·	·
CN1CCN(Cc2nc3ccccc3c(=O)n2Cc2nc(-c3cccc([N+](=O)[O-])c3)cs2)CC1	43	·	6	2	·	·	·
O=C(COc1ccc(F)cc1Cl)Nc1nc(-c2ccccn2)cs1	18	42*	1	0	2	43*	-2
Cc1nnc(NC(=O)c2cc(-c3ccco3)nc3ccccc23)s1	12	30*	15	-11	91*	6	0
CCc1nc2c(OCC(=O)N3CCOCC3)cccn2c1N(C=O)Cc1ccccc1	-3	·	2	·	·	·	·
COC(=O)c1sc(N2C(=O)C(O)=C(C(=O)c3ccc(C)o3)C2c2ccc([N+](=O)[O-])cc2)nc1C (configuration not stated)	-1	43*	17	0	1	29*	-1
COc1ccc2nc(N3C(=O)CNC3=S)sc2c1	6	-4	-1	2	0	·	·
Nc1ncnc(Oc2ccccc2F)c1[N+](=O)[O-]	7	-4	-3	-7	0	·	·
